Results taken from PubChem BioAssay AID1745853 (National Center for Advancing Translational Sciences (NCATS), 2022).
Among all 25,000 compounds or so, about 970 (3.9%) were called active. Inconclusive results (about 8%) are left out. This is one part of a sample in which actives are shown more often than they occur. No rule for the calls is given here.

Tests used:
Experiment in all cases: Primary Screen for Target Class Profiling of Small Molecule Inhibitors of Methyltransferases
[1] = biological target: Catechol O-methyltransferase (Homo sapiens) (UniProt P21964); conditions: purified enzyme, MTase-Glo SAH luminescence; activity change, negative = inhibition: at 40 µM, stronger effect = lower value; outcome: 40 uM
Summary of the method: (§1)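 Each enzyme was reacted with SAM and its substrate, with compounds tested once at 40 uM; SAH formed was read by MTase-Glo luminescence.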

[2] = biological target: Glycine N-methyltransferase (Homo sapiens) (UniProt Q14749); conditions: purified enzyme, MTase-Glo SAH luminescence; measured here: GNMT inhibition; at 40 µM; stronger effect = lower value
Summary of the method: as §1

[3] = biological target: Guanidinoacetate N-methyltransferase (Homo sapiens) (UniProt Q14353); conditions: purified enzyme, MTase-Glo SAH luminescence; measured here: GAMT inhibition; at 40 µM; stronger effect = lower value
Summary of the method: as §1

[4] = biological target: Histamine N-methyltransferase (Homo sapiens) (UniProt P50135); conditions: purified enzyme, MTase-Glo SAH luminescence; measured here: HNMT inhibition; at 40 µM; stronger effect = lower value
Summary of the method: as §1

[5] = biological target: Nicotinamide N-methyltransferase (Homo sapiens) (UniProt P40261); conditions: purified enzyme, MTase-Glo SAH luminescence; measured here: NNMT inhibition; at 40 µM; stronger effect = lower value
Summary of the method: as §1

[6] = biological target: Phenylethanolamine N-methyltransferase (Homo sapiens) (UniProt P11086); conditions: purified enzyme, MTase-Glo SAH luminescence; measured here: PNMT inhibition; at 40 µM; stronger effect = lower value
Summary of the method: as §1
% is scaled to controls: 0 for no effect and ±100 for the full control effect.

Chain of Nicotinamide N-methyltransferase (Homo sapiens) (P40261 whole entry, looked up): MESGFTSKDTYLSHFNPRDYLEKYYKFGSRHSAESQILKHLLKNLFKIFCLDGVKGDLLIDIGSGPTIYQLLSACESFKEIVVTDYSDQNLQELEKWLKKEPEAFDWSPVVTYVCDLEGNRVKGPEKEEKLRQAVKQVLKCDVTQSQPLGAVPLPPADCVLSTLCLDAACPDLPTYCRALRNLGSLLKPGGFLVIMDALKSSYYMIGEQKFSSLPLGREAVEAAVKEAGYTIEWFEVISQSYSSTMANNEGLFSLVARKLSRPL
Chain of Histamine N-methyltransferase (Homo sapiens) (P50135 whole entry, looked up): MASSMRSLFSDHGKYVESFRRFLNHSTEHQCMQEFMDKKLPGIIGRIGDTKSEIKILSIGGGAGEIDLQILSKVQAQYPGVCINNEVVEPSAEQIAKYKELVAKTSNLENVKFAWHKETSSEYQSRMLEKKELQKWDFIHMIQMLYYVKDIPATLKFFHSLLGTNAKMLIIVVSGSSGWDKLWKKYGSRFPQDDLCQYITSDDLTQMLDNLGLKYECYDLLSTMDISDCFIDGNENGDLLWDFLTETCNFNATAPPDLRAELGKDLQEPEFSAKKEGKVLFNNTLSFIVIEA
Chain of Catechol O-methyltransferase (Homo sapiens) (P21964 whole entry, looked up): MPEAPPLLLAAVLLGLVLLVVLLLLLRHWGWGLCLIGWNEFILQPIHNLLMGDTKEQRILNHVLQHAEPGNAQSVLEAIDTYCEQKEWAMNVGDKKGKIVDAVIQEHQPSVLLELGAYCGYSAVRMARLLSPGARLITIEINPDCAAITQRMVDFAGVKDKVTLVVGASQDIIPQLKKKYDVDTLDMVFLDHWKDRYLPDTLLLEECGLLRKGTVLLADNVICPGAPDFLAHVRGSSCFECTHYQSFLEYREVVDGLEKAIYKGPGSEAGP
Chain of Glycine N-methyltransferase (Homo sapiens) (Q14749 whole entry, looked up): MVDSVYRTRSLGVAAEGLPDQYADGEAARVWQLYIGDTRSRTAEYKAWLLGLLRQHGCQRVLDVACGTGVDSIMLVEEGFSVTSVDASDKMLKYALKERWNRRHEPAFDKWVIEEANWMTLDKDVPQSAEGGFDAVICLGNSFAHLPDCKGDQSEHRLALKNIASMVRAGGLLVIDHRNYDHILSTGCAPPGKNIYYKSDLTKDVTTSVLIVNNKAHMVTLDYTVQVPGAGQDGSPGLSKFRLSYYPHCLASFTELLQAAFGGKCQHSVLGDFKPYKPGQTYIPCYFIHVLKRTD
Chain of Phenylethanolamine N-methyltransferase (Homo sapiens) (P11086 whole entry, looked up): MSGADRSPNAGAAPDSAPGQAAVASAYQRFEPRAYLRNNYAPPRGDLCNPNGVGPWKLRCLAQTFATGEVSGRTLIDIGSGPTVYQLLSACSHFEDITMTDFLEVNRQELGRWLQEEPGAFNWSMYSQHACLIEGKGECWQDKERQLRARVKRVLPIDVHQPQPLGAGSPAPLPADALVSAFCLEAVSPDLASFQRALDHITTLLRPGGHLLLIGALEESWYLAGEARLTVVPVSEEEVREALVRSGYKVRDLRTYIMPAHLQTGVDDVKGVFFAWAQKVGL

CC(C)CCn1c(=O)c2ccc(C(=O)NC(C)C)cc2n2c(=O)n(CC(=O)Nc3ccccc3)nc12
activity change, negative = inhibition [1]: 3.2% (inactive) | activity change, negative = inhibition [2]: 2.47% | activity change, negative = inhibition [3]: 0% | activity change, negative = inhibition [4]: -0.014% | activity change, negative = inhibition [5]: 2.58% | activity change, negative = inhibition [6]: 3.82%

O=C(Nc1ccc2ncnc(N3CCCCC3)c2c1)C1CCCCC1
activity change, negative = inhibition [1]: -91.5% (active) | activity change, negative = inhibition [2]: -90.3% | activity change, negative = inhibition [3]: -88.7% | activity change, negative = inhibition [4]: -91.6% | activity change, negative = inhibition [5]: -92.3% | activity change, negative = inhibition [6]: -90.6%

CN(Cc1cc(C2CC2)n[nH]1)C(=O)C(c1ccc(F)cc1)N(C)C (stereo unspecified)
activity change, negative = inhibition [1]: 3.85% (inactive) | activity change, negative = inhibition [2]: 1.91% | activity change, negative = inhibition [3]: -0.305% | activity change, negative = inhibition [4]: 1.69% | activity change, negative = inhibition [5]: 0.211% | activity change, negative = inhibition [6]: 2.27%

COc1ccc(-c2ncc3c(n2)OCCN(Cc2ccccc2)C3=O)cn1
activity change, negative = inhibition [1]: -3.7% (inactive) | activity change, negative = inhibition [2]: -12% | activity change, negative = inhibition [3]: -5.92% | activity change, negative = inhibition [4]: -5.55% | activity change, negative = inhibition [5]: -19.1% | activity change, negative = inhibition [6]: -28.2%

CCCn1c(=O)c2ccc(C(=O)NC(C)C)cc2n2c(=O)n(CC(=O)NCc3ccccc3Cl)nc12
activity change, negative = inhibition [1]: 4.33% (inactive) | activity change, negative = inhibition [2]: 2.57% | activity change, negative = inhibition [3]: 1.92% | activity change, negative = inhibition [4]: 6.44% | activity change, negative = inhibition [5]: 8% | activity change, negative = inhibition [6]: 4.03%

COc1ccc(NC(=O)c2ccc(-c3ccc(C(N)=O)cc3C)cc2)cc1N1CCN(C)CC1
activity change, negative = inhibition [1]: 0.282% (inactive) | activity change, negative = inhibition [2]: -7.07% | activity change, negative = inhibition [3]: 2.94% | activity change, negative = inhibition [4]: -26% | activity change, negative = inhibition [5]: -29.8% | activity change, negative = inhibition [6]: -2.08%

Cc1ccc(Cn2c(=O)c3ccccc3n3c(CCC(=O)NCc4ccc5c(c4)OCO5)nnc23)cc1
activity change, negative = inhibition [1]: -5.97% (inactive) | activity change, negative = inhibition [2]: -13.5% | activity change, negative = inhibition [3]: 2.22% | activity change, negative = inhibition [4]: -2.65% | activity change, negative = inhibition [5]: -2.38% | activity change, negative = inhibition [6]: -7.16%

Cc1nonc1OCCn1ccnc1-c1cn(C2CCNCC2)nn1
activity change, negative = inhibition [1]: 0.411% (inactive) | activity change, negative = inhibition [2]: -2.5% | activity change, negative = inhibition [3]: -0.534% | activity change, negative = inhibition [4]: -2.48% | activity change, negative = inhibition [5]: -2.16% | activity change, negative = inhibition [6]: -1.03%

CC1CCC(Nc2nc3c(-c4cccc(F)c4)nnn3c3ccccc23)CC1 (stereo unspecified)
activity change, negative = inhibition [1]: -4.07% (inactive) | activity change, negative = inhibition [2]: 0.278% | activity change, negative = inhibition [3]: 0% | activity change, negative = inhibition [4]: -0.849% | activity change, negative = inhibition [5]: -6.58% | activity change, negative = inhibition [6]: -5.44%

Cc1ccc(NC(=O)Cn2nc3n(C(C)C)c(=O)c4ccc(C(=O)NC(C)C)cc4n3c2=O)c(Cl)c1
activity change, negative = inhibition [1]: 7.09% (inactive) | activity change, negative = inhibition [2]: 7.08% | activity change, negative = inhibition [3]: 2.19% | activity change, negative = inhibition [4]: 7.8% | activity change, negative = inhibition [5]: 1.15% | activity change, negative = inhibition [6]: 7.43%

O=C1N2CCCC2CN1C1CCN(Cc2ccsc2)CC1 (stereo unspecified)
activity change, negative = inhibition [1]: 3.52% (inactive) | activity change, negative = inhibition [2]: -1.71% | activity change, negative = inhibition [3]: 0.192% | activity change, negative = inhibition [4]: 0.939% | activity change, negative = inhibition [5]: -3.94% | activity change, negative = inhibition [6]: 6.61%
